TbPYK inhibitor – T. brucei pyruvate kinase inhibition. Q57TT1. TbPYK enzyme, Kinase-Glo Plus ATP luminescence, 45 min. Potency, µM (top dose mostly 76.8 µM), without a hit: at the top dose activity, negative = inhibition, most hits filed as inhibitors. 0.12% of 410,000 active. AID 624173; further: nearly all actives have a fitted effect of over 50% in size
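TbPYK + substrate in 50 mM TEA pH 7.2, 100 mM KCl, 10 mM MgCl2, 0.05% BSA, 0.01% Tween-20; cpd pinned; ADP 130 uM final; 45 min RT; Kinase-Glo Plus 10 min; luminescence endpoint.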
Sm TGR inh – blocks Schistosoma mansoni thioredoxin glutathione reductase; purified TGR, DTNB reduction, TNB absorbance 405 nm; 3% of 360,000 active; AID 485364; Potency, µM (doses to about 114 µM), for the others: at the highest dose activity change, negative = inhibition, usual class: inhibitors; further: nearly all actives have a fitted effect of over 60% in size
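Kinetic colorimetric format: TGR-catalysed, NADPH-driven DTNB reduction monitored via TNB absorbance. Enzyme dispensed at 20 nM; compound exposure 15 min at room temperature before reaction start.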
FMDV inh – antivirals against foot and mouth disease virus | FMDV antiviral cell-based qHTS | Potency, µM (doses to about 57.9 µM), for the others: at the top dose activity change, negative = inhibition, usual class: inhibitors | 1.2% of 410,000 active | AID 1159524; calls by dose curve; tested in HEK293T cells; further: read-out not given here; nearly all actives have a fitted effect of over 45% in size
RE007 growth inh – less growth of the S. pombe RE007 Vpr strain | 0.21% of 360,000 active | Potency, µM (top dose mostly 92.2 µM), for the others: top-dose activity change, negative = less growth, usual class: inhibitors | AID 651644 | S. pombe RE007 Vpr strain, BacTiter-Glo ATP luminescence, 24 h; active means well fitted falling curve with a large enough effect; inconclusive means small, poorly fitted or top-dose-only effect; inactive means no such curve, though single readings can be large or run the other way; further: nearly all actives have a fitted effect of over 50% in size
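Fission yeast RE007 carrying one integrated HIV-1 vpr copy, seeded at OD 0.01 in PMG+AL medium with 23 nL pinned compound. Grown 24 h at 30 degrees; viability read by BacTiter-Glo luminescence after 5 min.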
* marks the source's active call; other numbers are inactive results; ? = inconclusive; nt = no result shown; [ ] = dose if it differs, or a comment. An excerpt weighted towards active compounds, which were near 3.7% of everything screened. Unless noted, the call rests on the fitted dose curve; in most records, active means well fitted curve in the direction sought with a large enough effect; inconclusive means small, poorly fitted or top-dose-only effect, or another doubt; inactive means no such curve, though single readings can be large; an effect the other way counts as inactive or inconclusive. On the % scale 0 is the no-effect control and ±100 the full control effect; potency means the concentration at half of the fitted maximal effect.

SMILES	TbPYK inhibitor	Sm TGR inh	FMDV inh	RE007 growth inh
O=C(NCc1ccco1)/C(=C/c1ccccc1)NC(=O)c1ccco1	0.1%	4.1%	-20.6%	15.4%
O=S(=O)(c1ccc(=S)[nH]c1)N1CCCCCC1	-1.6%	1.2%	-8.1%	10.5%
Fc1ccc(N2CCN(c3ncnc4c3nc3n4CCCC3)CC2)cc1	-2.2%	?	1.78µM*	nt
c1ccc(-c2noc(-c3ccno3)n2)nc1	0.3%	17.3%	0.0%	-9.6%
Cc1ccc(OCC(=O)Nc2ccc(S(=O)(=O)Nc3ncccn3)cc2)c(C(C)(C)C)c1	-4.2%	-0.5%	-25.4%	nt
COc1ccc(-c2n[nH]c(=S)n2-c2ccc(Br)cc2)cc1OC	3.98µM*	-18.6%	-9.5%	10.9%
Cc1ccc(S(=O)(=O)NC2OC(=O)C(Cl)=C2Cl)cc1 (centres undefined)	-9.8%	2.82µM*	?	-8.9%
COc1ccc(NC(=O)c2c(NCc3cccs3)sc3c2CCCC3)cc1	?	31.6µM*	71.4%	nt
Cc1nc(S/C(C(=O)O)=C2/C(=O)Nc3ccccc32)n[nH]1	?	-20.3%	2.51µM*	13.7%
O=C(c1ccccc1)N1CCN(C(=O)c2ccccc2)c2ccccc21	-9.0%	nt	35.5µM*	28.3%
COc1ccccc1CCNC(=O)C(=O)NCC(c1ccco1)S(=O)(=O)c1cccs1 (centres undefined)	4.2%	17.8µM*	0.0%	nt
C=CCNc1nc2c(c(=O)n(C)c(=O)n2C)n1CCCCCC	10.6%	-8.3%	14.1µM*	0.8%
O=C(CSc1ccc2ccccc2c1)NCCc1ccc(O)c(O)c1	31.6µM*	11.2µM*	?	14.2%
CCOc1ccc(NC(=O)c2nc3nc(C)cc(C(F)F)n3n2)cc1	0.3%	-8.1%	6.1%	nt
Cn1cnc([N+](=O)[O-])c1Sc1ncn[nH]1	-4.3%	2.82µM*	-24.0%	nt
CCOc1ccc(CN2CCOc3ccc(C(O)c4cccnc4)cc3C2)cc1 (centres undefined)	nt	nt	-29.1%	nt
O=C1NCCCc2c1oc1cc(Br)c(O)c(Br)c21	-10.6%	-23.2%	-19.1%	-11.2%
Cc1cccc(NC(=O)c2sc(-n3nc(C)c(CCC(C)C)c3C)nc2C)c1C	3.6%	0.8%	-3.7%	nt
CN(Cc1ccccc1)C(=O)C1CCN(S(=O)(=O)c2ccc3c(c2)oc(=O)n3C)CC1	-10.1%	-2.2%	0.0%	nt
COc1cc(Nc2nn(-c3ccc(OC(F)(F)F)cc3)nc2C(C)=O)cc(OC)c1	1.5%	6.4%	0.1%	nt
COc1ccc(C(=O)NC(=S)NC(C)(C)C)cc1Br	-6.7%	-31.9%	-5.9%	-17.6%
Cc1nc2ccc(NC(=O)c3cccc(S(=O)(=O)N4CC(C)OC(C)C4)c3)cc2s1 (centres undefined)	-10.1%	-22.7%	20µM*	-3.0%
O=C(O)c1nn(-c2ccccc2-c2n[nH]c(=O)[nH]c2=O)c(=O)[nH]c1=O	nt	11.2µM*	nt	nt
CCOC(=O)C(=O)NCC(c1ccco1)S(=O)(=O)c1cccs1 (centres undefined)	-0.7%	2.51µM*	-2.9%	4.0%
O=C(Nc1ccc2nc(N3CCOCC3)sc2c1)c1ccccc1	-6.0%	-1.1%	24.0%	-10.5%
SMILES	TbPYK inhibitor	Sm TGR inh	FMDV inh	RE007 growth inh
COc1ccc(F)c(CN2CCC3(CCC(CNC(=O)c4cc(C)nn4C)O3)CC2)c1 (centres undefined)	nt	nt	-23.5%	nt
CCOc1ccc(NC(=O)Cn2cnc3sc(C)c(S(=O)(=O)N4CCN(c5ccccc5OC)CC4)c3c2=O)cc1	-8.4%	-2.7%	0.0%	nt
Cc1ccccc1Cn1c(Oc2ccccc2F)nc2c1c(=O)n(C)c(=O)n2C	2.3%	12.3%	-14.0%	nt
CC(=O)c1cccc(NC(=O)COC(=O)c2ccc(S(C)(=O)=O)c([N+](=O)[O-])c2)c1	-1.3%	3.16µM*	?	-22.9%
N#Cc1c(N)nc2c3c(sc(=N)c2c1N)NC(=O)CC3c1ccccc1 (centres undefined)	-18.6%	5.7%	-4.5%	21.3%
Cc1ccc(C(=O)COC(=O)C(Cc2c[nH]c3ccccc23)NC(=O)c2ccc(C(C)(C)C)cc2)cc1 (centres undefined)	-14.2%[15.4 µM]	11.2µM*	20.5%	nt
Cc1cc(C(=O)COC(=O)c2ccccc2O)c(C)n1CC1CCCO1 (centres undefined)	-12.1%	-1.7%	35.5µM*	?
COC(=O)c1c(OCc2ccccn2)cc(=O)n2c1CCN(C(=O)c1cc(C(C)C)nn1C)CC2	nt	nt	0.7%	nt
COc1ccc(/C=N/NC(=O)c2ccn[nH]2)cc1COc1ccc([N+](=O)[O-])c(C)c1	1.9%	6.2%	-24.5%	6.7%
CN(CCOc1ccc(Cl)cc1)C(=O)c1cccc(S(=O)(=O)N2CCN(Cc3ccccc3)CC2)c1	0.0%	nt	10µM*	-24.3%
Oc1c(/C=C/C=C/C=Nc2ccccc2)sc(=S)n1Cc1ccccc1	1.0%	11.2µM*	-3.8%	-1.2%
O=C1OC2C(O)C(O)OC2C1O (centres undefined)	-8.1%	nt	nt	nt
COc1ccc(C(N)CCc2ccco2)cc1 (centres undefined)	-2.5%	-16.6%	4.1%	13.8%
O=C(O)CCN1C(=O)c2ccncc2C1=O	-1.4%	8.2%	23.5%	5.3%
COc1ccc(-n2c(-c3ccc(C)cc3)n[nH]c2=S)cc1	?	-7.2%	-12.0%	21.5%
CC1=C(C(=O)OCc2ccccc2)C(c2ccccc2Cl)NC(=O)N1C (centres undefined)	4.6%	1.1%	17.8µM*	26.6%
COc1ccccc1NC(=O)CSc1ccc(-c2ccco2)nn1	-19.2%	20µM*	-2.1%	-0.9%
O=C(CCSc1ccc(Cl)cc1)c1cccs1	1.3%	2.24µM*	-5.1%	?
Cc1ccc(C)c(NC(=O)CSc2nnc(NC(=O)Nc3ccccc3)s2)c1	-8.6%	6.3%	-2.3%	nt
N#Cc1c(-c2ccccc2)cc(-c2ccco2)c(C#N)c1N	nt	2.82µM*	nt	nt
Cc1ccc([N+](=O)[O-])cc1NC(=O)Nc1cccc(F)c1	7.2%	5.7%	28.2µM*	-6.4%
Cc1cc(-c2csc(N)n2)c(C)n1CCc1ccccc1	-23.3%	0.0%	11.2µM*	-9.7%
CCOC(=O)CSc1nc2c(sc3ccccc32)c(=O)n1Cc1ccc(OC)cc1	-3.9%	-1.9%	-26.6%	nt
Cc1cc(=O)[nH]c2nnc(SCC(=O)Nc3ccc(OC(F)(F)F)cc3)n12	3.1%	4.2%	35.5%	nt
NS(=O)(=O)c1ccc(N=Nc2ccc(O)c3ncccc23)cc1	-11.7%	56.2µM*	-16.0%	nt

High-throughput results as filed in PubChem.
